# Measurements as given in the supplement of paper PMC3484114.
# ± gives the standard deviation.
# Test system: OVCAR-3-derived ovarian cancer stem-like cells (spheroids)
# Test: cell growth relative to untreated control; higher = more growth (less inhibition)
# Conditions: 2.29 µM; 96 h
# Method in brief: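 Percent growth was calculated against untreated wells once blanks were subtracted and Grubbs outliers removed. The cells were OVCAR-3 spheroid-derived stem-like cells, trypsinized and plated at 50,000 cells/mL in stem cell medium on ultra-low attachment 96-well plates for a 24 h preincubation. They were then exposed to compounds at 2.29 uM for 96 h at 37°C, 5% CO2, in 4 replicate wells, and viability was measured by TOX8 resazurin fluorescence (ex 560/em 590 nm) after 4 h.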
row,Structure (SMILES),cell growth
1,COc1ccc2oc(-c3ccncc3)cc(=O)c2c1,122 ± 9.1%
2,Cc1ccccc1NC(=O)C(=O)C(C#N)c1ccccc1C (centres undefined),7.3 ± 3.2%
3,CC12CC(Br)(Br)C(=O)C3C1CCCC32,159 ± 19%
4,CC(=O)OCc1c2ccccc2c(C)c2c1cc(F)c1ccccc12,85.4 ± 9.4%
5,CCCCCCCCCCCCCCCCCCOCC(COP(=O)([O-])OCC[N+](C)(C)C)OC (centres undefined),93 ± 25%
6,CN1C(Cl)=NS(=O)(=O)c2ccccc21,99.9 ± 12%
7,O=C(Nc1ccccc1-c1nn(C(=S)Nc2ccccc2)c(=S)n(C(=S)Nc2ccccc2)c1=O)C(F)(F)F,84.8 ± 15%
8,Cc1cc2c(cc1C)[n+](=O)c(C(=O)/C=C/c1ccccc1[N+](=O)[O-])c(C)n2[O-],123 ± 66%
9,O=C([O-])c1cc(I)cc(I)c1O.O=C([O-])c1cc(I)cc(I)c1O.[Mn+2],77.4 ± 10%
10,CCCCCCCCCCCCCCCCOCC(O)CO (centres undefined),126 ± 28%
11,NC(=S)N/N=C/c1ccc(OC(=O)COc2ccccc2Cl)cn1,90.5 ± 27%
12,O=[N+]([O-])c1ccccc1S(=O)(=O)c1ccccc1[N+](=O)[O-],77.1 ± 18%
13,NC1=NCN([C@@H]2O[C@H](CO)[C@@H](O)[C@H]2O)C(=O)N1,85.8 ± 11%
14,CCOC(=O)Nc1cc2c(c(N)n1)N=C(c1ccccc1)CN2,89.9 ± 15%
15,O=c1c(O)c(-c2ccc(O)c(O)c2)oc2cc(O)ccc12,94.3 ± 22%
16,CC(C)C1=C(O)C2=C(C(=O)C1=O)C1(C)CCCC(C)(C)C1CC2O (centres undefined),134 ± 36%
17,COc1ccc2cc3[n+](cc2c1OC)CCc1cc2c(cc1-3)OCO2,57.3 ± 7.4%
18,CC1=NN(C(=O)c2ccncc2)C(=O)C1N=Nc1ccc(F)cc1 (centres undefined),146 ± 33%
19,COc1ccc(NC(=O)CC(=O)N2N=C(C)C(N=Nc3ccc(S(=O)(=O)c4ccc(N=NC5C(=O)N(C(=O)CC(=O)Nc6ccc(OC)cc6)N=C5C)cc4)cc3)C2=O)cc1 (centres undefined),105 ± 30%
20,O=C(NCCCCCCCCNC(=O)c1cccc2ccccc12)c1cccc2ccccc12,80.8 ± 18%

row,Structure (SMILES),cell growth
1,CCCCCCCCCCCCCCCCCCOP(=O)([O-])OCC[N+](C)(C)C,51.1 ± 16%
2,Nc1ccc2cc3ccc(N)cc3nc2c1,25.8 ± 6.4%
3,COc1cc2c(c(OC)c1OC)-c1ccc(OC)c(=O)cc1[C@@H](NC(=O)c1ccccc1)CC2,30.8 ± 5.6%
4,C[C@]12CC[C@@H]3c4ccccc4CC[C@H]3[C@@H]1CC[C@@H]2O,229 ± 23%
5,C=C1CC(Cn2cc(Br)c(=O)[nH]c2=O)(c2ccc(-c3ccccc3)cc2)OC1=O (centres undefined),57.1 ± 20%
6,OCCNCCN1CCN(CCCN2c3ccccc3Sc3ccc(C(F)(F)F)cc32)CC1,126 ± 42%
7,CO[C@@H]1[C@@H](OC(=O)c2ccc(C)[nH]2)[C@@H](O)[C@H](Oc2ccc3c(O)c(NC(=O)c4c[nH]c(C(=O)Nc5c(O)c6ccc(O[C@@H]7OC(C)(C)[C@H](OC)[C@@H](OC(=O)c8ccc(C)[nH]8)[C@H]7O)c(C)c6oc5=O)c4C)c(=O)oc3c2C)OC1(C)C,100 ± 22%
8,COc1cc(O)c(Cc2ccccc2O)c(O)c1C(=O)CCc1ccccc1,86.8 ± 30%
9,C=C1CC(COc2cc(=O)oc3ccccc23)(c2ccccc2)OC1=O (centres undefined),76.3 ± 22%
10,O=C1/C(=C/c2cccs2)Oc2ccccc21,94 ± 12%
11,O=C(N=Nc1c(O)[nH]c2ccccc12)c1ccccc1O,105 ± 11%
12,O=Nc1ccc(O)c2ncccc12,82 ± 25%
13,O=C(c1nc2ccc(Cl)cc2[nH]c1=O)C(O)c1ccc2c(c1)OCO2 (centres undefined),109 ± 61%
14,CCOC(=O)NC(Nc1ccc(F)cc1)(C(=O)OCC)C(F)(F)F (centres undefined),199 ± 130%
15,CC(C)N.CC(C)N.[Cl-].[Cl-].[OH-].[OH-].[Pt],65.4 ± 57%
16,O=C1c2ccccc2C(=O)c2c(O)c(O)cc(O)c21,25.5 ± 6.6%
17,CCN(CC)Cc1cc(N=Nc2c(O)ccc3c(N=Nc4ccc(O)c(CN(CC)CC)c4)c(O)ccc23)ccc1O,70.5 ± 21%
18,O=C1Oc2ccccc2C(=O)/C1=C1\C=C(c2ccccc2)SS1,158 ± 71%
19,CC(C)CC(NC(=O)OCc1ccccc1)C(=O)NC(Cc1ccccc1)C(=O)CCl (centres undefined),92.9 ± 35%
